# A selection: hits, their analogues and other compounds. The true share with any hit is near 2.3%.
# GSTO1 counter: blocks human GSTO1 in RBBP9 counter-screen; P78417; recombinant GSTO1, activity-based probe fluorescence polarization; inhibition, % at 5.96 µM; 1.1% of 300,000 active;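 active = inhibition above the campaign mean inhibition plus 3 SD, cut at about 35% in these data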;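 also: 0% = GSTO1-1 with DMSO and 100% = wells lacking GSTO1-1 enzyme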
# Target sequence (P78417 whole entry, looked up): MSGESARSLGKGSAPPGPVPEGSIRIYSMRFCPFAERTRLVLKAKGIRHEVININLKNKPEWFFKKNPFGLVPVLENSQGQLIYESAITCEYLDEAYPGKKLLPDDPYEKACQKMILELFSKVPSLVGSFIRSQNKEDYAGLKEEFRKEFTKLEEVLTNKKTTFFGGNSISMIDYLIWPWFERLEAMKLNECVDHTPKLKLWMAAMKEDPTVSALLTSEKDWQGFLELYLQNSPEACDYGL
# PME-1 primary: PME-1 (human) inhibition; Q9Y570; recombinant PME-1, FP-Rh probe fluorescence polarization; inhibition, % at 5.9 µM; 0.53% of 320,000 active; AID 2130;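 active = inhibition above the campaign mean of all compounds plus 3 SD, cut at about 26% in these data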;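 also: competitive labeling of PME-1 active site by serine hydrolase directed probe; 0% = PME-1 with DMSO and 100% = wells lacking PME-1 enzyme; inhibitors block probe labeling so polarization falls and inhibition rises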
# Target sequence (Q9Y570 whole entry, looked up): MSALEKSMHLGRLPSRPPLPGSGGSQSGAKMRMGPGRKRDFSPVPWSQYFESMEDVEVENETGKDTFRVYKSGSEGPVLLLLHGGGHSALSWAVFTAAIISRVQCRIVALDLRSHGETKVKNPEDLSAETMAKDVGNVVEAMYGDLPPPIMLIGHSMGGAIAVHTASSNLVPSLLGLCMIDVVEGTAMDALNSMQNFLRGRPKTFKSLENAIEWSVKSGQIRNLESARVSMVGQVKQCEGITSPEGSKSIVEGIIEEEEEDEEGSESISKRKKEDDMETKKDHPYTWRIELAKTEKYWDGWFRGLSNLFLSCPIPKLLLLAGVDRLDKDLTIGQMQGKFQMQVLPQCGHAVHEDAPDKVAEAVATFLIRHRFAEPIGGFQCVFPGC
# Fam108B counter: Fam108B inhibition, counter-screen for RBBP9 inhibitors | recombinant Fam108B, FP-Rh probe fluorescence polarization | inhibition, % at 9.51 µM | 0.33% of 300,000 active | AID 1947;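 active = inhibition above the screen mean inhibition plus 3 SD, computed separately per campaign, cut at about 18% in these data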;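 also: inhibitors lower polarization as less probe binds the enzyme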
# pPAFAH FP inh: pPAFAH (human) enzyme inhibition; Q13093; recombinant pPAFAH, FP-rhodamine probe fluorescence polarization; 1.5% of 330,000 active; inhibition, % at 3.39 µM;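 active = inhibition above the mean inhibition across the screen plus 3 SD, cut at about 25% in these data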;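 also: inhibitors block binding of the rhodamine activity-based probe so polarization drops; 0% = enzyme with DMSO and 100% = wells lacking pPAFAH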
# PAD4 FP inh: blocks human protein arginine deiminase 4. Q9UM07. recombinant PAD4, RCA probe fluorescence polarization. inhibition, % at 6.36 µM. 0.41% of 330,000 active. AID 485272;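 active = percent inhibition above a cutoff equal to the mean of all tested compounds plus 3 SD, cut at about 15% in these data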;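 also: 0% = PAD4 with RCA probe and DMSO and 100% = probe without PAD4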
# GSTO1 confirm: confirmation of human GSTO1 inhibitors | inhibition, % at 5.96 µM | recombinant GSTO1, probe fluorescence polarization | shares compounds with GSTO1 counter | 54% of 2,400 active | AID 2176;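 active = inhibition above the primary screen's cutoff, its mean inhibition plus 3 SD, cut at about 35% in these data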;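 also: loss of polarization as inhibitors block binding of rhodamine sulfonate ester activity probe; 0% = GSTO1 with DMSO and 100% = wells lacking GSTO1 enzyme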
# pPAFAH FP conf: pPAFAH (human) inhibition, confirmed | shares compounds with pPAFAH FP inh | recombinant pPAFAH, FP-Rh probe fluorescence polarization | inhibition, % at 3.39 µM | 72% of 2,300 active | AID 463230;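 active = mean inhibition of the triplicate above the hit cutoff set for the earlier primary screen, cut at about 25% in these data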;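 also: 0% = enzyme with DMSO and 100% = wells lacking pPAFAH enzyme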
# PAD4 FP conf: confirmation of human PAD4 inhibitors; shares compounds with PAD4 FP inh; recombinant PAD4, RCA probe fluorescence polarization; inhibition, % at 6.36 µM; 28% of 1,200 active; AID 488796;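 active = mean inhibition across replicates above the hit cutoff set by the earlier primary screen, cut at about 15% in these data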;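 also: inhibitors block active-site labeling by the probe so polarization falls; 0% = PAD4 with probe and DMSO and 100% = probe without PAD4 enzyme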
# The depositor's hits bear a star; · = not tested or not shown.
SMILES,GSTO1 counter,PME-1 primary,Fam108B counter,pPAFAH FP inh,PAD4 FP inh,GSTO1 confirm,pPAFAH FP conf,PAD4 FP conf
CC1(C)Nc2ccc(O)cc2-c2c1ssc2=S,63.0*,1.6,5.5,26.2*,41.1*,25.2,·,17.5*
C=CCN(C(=O)C1CC(=O)N(C2CCCC2)C1)c1nc(-c2ccc(S(C)(=O)=O)cc2)cs1 (stereo unspecified),·,6.8,·,1.5,4.1,·,·,·
O=C1C=C(Nc2ccccc2O)c2ccccc2C1=O,71.5*,1.9,6.0,19.3,64.6*,73.6*,·,31.2*
CN(C)c1cc(Cl)c2nonc2c1N,60.2*,5.9,9.0,10.6,39.6*,34.7,·,-8.8
COCCN(C(=O)COC(=O)CCS(=O)(=O)c1ccccc1)c1c(N)n(Cc2ccccc2)c(=O)[nH]c1=O,6.6,-5.8,-2.3,5.1,0.2,·,·,·
COc1ccc(OC)c(N)c1,45.5*,14.8,9.1,16.6,38.4*,13.5,·,-4.3
Nn1cnnc1N/N=C/c1ccc(Cl)c([N+](=O)[O-])c1,38.8*,-1.8,-3.8,-5.0,56.0*,6.1,·,-1.5
O=c1cc(-c2ccccc2)[nH][nH]1,38.1*,1.6,1.7,7.6,34.7*,1.7,·,6.6
CCC(=O)Nc1ccc(N2CCOCC2)c(S(=O)(=O)Nc2ccc(OC)cc2)c1,1.5,1.8,0.9,1.6,1.6,·,·,·
CN1CCN(C(=O)/C=C/c2c(F)cccc2Cl)CC1,0.0,-0.3,3.3,8.0,-6.8,·,·,·
COc1ccc(C(c2c(C)n(C)n(-c3ccccc3)c2=O)c2c(C)n(C)n(-c3ccccc3)c2=O)cc1OC,-7.0,2.0,1.8,9.6,-4.6,·,·,·
COc1cccc(/C=N/NC(=O)NC23CC4CC(CC(C4)C2)C3)c1O,0.4,0.0,0.6,4.2,-7.0,·,·,·
O=C1C(N2CCOCC2)=C(n2nnc3ccccc32)C(=O)c2ccccc21,76.5*,0.2,10.6,7.0,22.8*,83.6*,·,15.3*
COc1ccc(-c2cc(=O)[nH][nH]2)cc1OC,66.1*,0.2,-0.8,1.1,64.5*,3.4,·,-6.8
COc1ccccc1NS(=O)(=O)c1ccc(C(N)=O)cc1,2.4,7.5,1.5,-2.5,1.8,·,·,·
COc1cc2cc[n+](Cc3ccc([N+](=O)[O-])cc3)cc2cc1OC,-3.7,2.5,-1.3,-6.2,-0.4,·,·,·
Cc1[nH][nH]c(=O)c1C(c1c(C)[nH][nH]c1=O)c1cn(Cc2ccc(F)cc2)c2ccccc12,56.3*,16.1,8.2,10.4,24.1*,14.0,·,-17.5
O=C1c2ccccc2C(=O)N1CCCCSc1nnnn1-c1ccccc1,-0.4,7.3,2.3,7.5,1.1,·,·,·
Cc1[nH][nH]c(=O)c1C(c1c(C)[nH][nH]c1=O)c1cn(Cc2ccc(Cl)c(Cl)c2)c2ccccc12,66.3*,3.7,9.1,17.8,33.5*,55.8*,·,-5.8
O=C1C(Nc2ccccc2)=C(N2CCCCC2)C(=O)c2ccccc21,62.2*,4.4,7.8,4.6,14.9*,56.2*,·,-4.5
CC(C)=C1C(=O)NN(c2ccc(C)c(Cl)c2)C1=O,43.9*,-0.9,-0.7,58.6*,1.5,17.7,6.1,·
CCOc1cc(/C=C2/C(=O)N(c3ccccc3)N=C2C)ccc1OC(=O)c1ccco1,65.2*,1.7,3.4,4.1,47.0*,9.4,·,-8.4
O=C(CN1CCN(S(=O)(=O)c2ccc(F)c(Cl)c2)CC1)N1CCNC1=O,·,-6.1,·,2.5,-2.6,·,·,·
O=c1cc(-c2ccccc2)nc(SCc2ccc(F)cc2)[nH]1,-0.7,-10.8,-6.4,4.1,4.8,·,·,·
CCc1cc(SC#N)cc(C)c1NC(=O)CCl,72.4*,-0.1,-0.7,2.0,20.6*,74.5*,·,2.1
SMILES,GSTO1 counter,PME-1 primary,Fam108B counter,pPAFAH FP inh,PAD4 FP inh,GSTO1 confirm,pPAFAH FP conf,PAD4 FP conf
Cc1ccc(N(CC(O)CN2CCOCC2)S(=O)(=O)c2ccc([N+](=O)[O-])cc2)cc1 (stereo unspecified),4.6,-2.1,2.1,0.6,4.0,·,·,·
Cc1nn(-c2ccccc2)c2c1C(c1ccc(F)cc1F)C(C#N)=C(N)O2 (stereo unspecified),27.1,-6.8,3.6,11.5,5.9,·,·,·
CC1=NN(c2ccccc2)C(=O)C1,71.8*,0.5,-2.2,4.7,44.9*,10.3,·,-3.0
O=C(CC1Nc2cccc3cccc(c23)NC1=O)Nc1ccccc1 (stereo unspecified),37.6*,8.5,8.8,51.8*,25.2*,19.6,11.8,3.5
CC(C)(C)c1cc(C(=O)N/N=C/c2ccc(-c3ccccc3[N+](=O)[O-])o2)n[nH]1,52.0*,31.9*,8.5,58.1*,47.5*,3.8,9.1,-7.4
CC1=NN(Cc2ccccc2)C(=O)C1,57.1*,-12.0,1.3,-7.3,70.9*,5.8,·,-5.1
CCCCn1c(N)c(N(CC(C)C)C(=O)c2cc3c(s2)CCCCC3)c(=O)[nH]c1=O,-2.2,3.9,0.9,3.8,-4.7,·,·,·
CN(C)c1ccc(N/C=C/C(=O)C(C)(C)C)cc1,82.7*,5.6,6.1,17.6,18.1*,12.5,·,-8.9
COc1ccc(/C=C/C(=O)OCC(=O)NC2CCCC2)c(OC)c1,·,-4.2,·,22.9,-2.7,·,·,·
CCC(=O)NC(c1ccc(C)cc1)c1cc(Cl)c2cccnc2c1O (stereo unspecified),·,·,·,19.9,-6.8,·,·,·
CCC1(C)NC(=O)N(CC(=O)Nc2sc3c(c2C(=O)OC)CCCCC3)C1=O (stereo unspecified),6.5,3.1,-0.7,8.0,-2.2,·,·,·
COc1ccc(C2C(C#N)=C(N)Oc3c2c(-c2ccccc2)nn3-c2ccccc2)c(OC)c1OC (stereo unspecified),47.2*,6.2,5.6,11.6,25.1*,15.8,·,2.8
CC[C@@H]1C/C=C\Cc2ccccc2[C@@H](C(=O)C[C@H](O)CC(C)=O)OC1=O,·,·,·,0.9,-3.1,·,·,·
Oc1ccc(-c2cn3c(n2)SCC3)cc1O,53.4*,-7.0,0.9,56.0*,-0.1,4.6,20.5,·
C=CCn1c(C)cc(C(=O)COC(=O)/C=C/c2c(C)nn(C3CCS(=O)(=O)C3)c2Cl)c1C (stereo unspecified),-1.3,-6.0,1.8,5.5,5.0,·,·,·
COc1ccc(OCC(O)CNC(=O)c2c(-c3ccccc3)noc2C)cc1 (stereo unspecified),-7.8,-0.7,-1.7,-4.1,-1.5,·,·,·
Cc1cc(C(=O)OCC(=O)N2CCC(c3ccccc3)=N2)ccc1[N+](=O)[O-],-4.7,-0.1,4.6,1.0,2.1,·,·,·
COCCn1c(N)c(S(=O)(=O)c2cccs2)c2nc3ccccc3nc21,81.0*,7.8,9.1,-5.5,21.9*,2.2,·,-5.0
Cc1cc(Cl)ccc1C(=O)C1CCCN(C(=O)c2ccsc2)C1 (stereo unspecified),10.3,0.6,0.7,4.9,5.0,·,·,·
C/C(=N\NC(=O)c1cc(O)ccc1O)c1cccc(NC(=O)c2ccc(Cl)cc2)c1,85.1*,8.6,11.1,46.2*,-6.2,19.4,20.6,·
CN(C)c1ccc(N/C=C/C(=O)c2ccccc2)cc1,61.8*,0.7,-0.2,38.6*,17.3*,-0.6,6.2,-3.0

# Compound activity (PubChem BioAssay)
